Results on 35 compounds are retold here after PubChem BioAssay (NCATS).

Assay [1] deals with Calcium and integrin-binding protein 1 (Homo sapiens) (UniProt Q99828). The assay is described as follows: Primary qHTS for Identification of Calcium Integrin Binding Protein 1 (CIB1) Competitor (AID 1508620; active means well fitted curve in the direction sought with a large enough effect; an effect the other way counts as inactive or inconclusive; further: top concentration of the series differs between compounds). The method, boiled down: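 Fluorescence polarization competition: GST-tagged CIB1 (1 uM final) preincubated with compound 15 min at room temperature, then FITC-labelled alphaIIb peptide (100 nM final) added. After 15 min at room temperature, polarization read at Ex 480/Em 540.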
In general terms: In qHTS, concentration-response curves come from the screen itself.

The target of assay [2] is Cytochrome P450 2D6 (Homo sapiens) (UniProt P10635). The assay is described as follows: Cytochrome P450 family 2 subfamily D member 6 (CYP2D6) small molecule antagonists: luciferase biochemical (cell-free) qHTS assay (AID 1645840). Further: nearly all actives have a fitted effect of over 55% in size. Further: potency means the concentration at half of the fitted maximal effect. On activity change, negative = inhibition: series mostly up to about 57 µM. The method, boiled down:
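P450-Glo CYP2D6 system: proluciferin substrate converted by enzyme to luciferin, read by luminescence proportional to activity. Enzyme-substrate mix with compound 10 min at room temperature, then NADPH regeneration 1 h before detection reagent.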

Results filed as inconclusive are left out. Where a call stands in place of a potency, no number is given. A number with no mark means an inactive call. Active and inactive are the calls of the source. Unless noted, the call rests on the fitted dose curve; in most records, active means well fitted curve in the direction sought with a large enough effect in the repeat runs; inconclusive means weak or mixed curves; inactive means no such curve, though single readings can be large; an effect the other way counts as inactive or inconclusive.

Chain of Cytochrome P450 2D6 (Homo sapiens) (P10635 whole entry, looked up): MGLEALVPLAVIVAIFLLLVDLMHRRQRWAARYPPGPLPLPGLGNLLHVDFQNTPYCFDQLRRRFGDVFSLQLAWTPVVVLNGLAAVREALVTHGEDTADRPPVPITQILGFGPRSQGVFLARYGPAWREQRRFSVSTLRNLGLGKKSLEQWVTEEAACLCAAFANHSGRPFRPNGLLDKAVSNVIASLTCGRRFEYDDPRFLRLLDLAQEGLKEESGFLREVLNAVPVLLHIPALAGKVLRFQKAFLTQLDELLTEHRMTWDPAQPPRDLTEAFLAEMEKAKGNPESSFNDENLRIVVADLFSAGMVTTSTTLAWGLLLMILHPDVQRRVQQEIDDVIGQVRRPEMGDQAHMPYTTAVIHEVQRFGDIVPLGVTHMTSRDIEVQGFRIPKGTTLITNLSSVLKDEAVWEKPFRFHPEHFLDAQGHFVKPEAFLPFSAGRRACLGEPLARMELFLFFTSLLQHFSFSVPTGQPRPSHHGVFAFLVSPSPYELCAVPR
Chain of Calcium and integrin-binding protein 1 (Homo sapiens) (Q99828 whole entry, looked up): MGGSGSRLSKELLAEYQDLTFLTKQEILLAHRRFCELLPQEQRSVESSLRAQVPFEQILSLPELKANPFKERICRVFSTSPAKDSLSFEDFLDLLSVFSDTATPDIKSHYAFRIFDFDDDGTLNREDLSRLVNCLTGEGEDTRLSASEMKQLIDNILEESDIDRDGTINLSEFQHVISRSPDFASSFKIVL

For `N#Cc1cc(CN2CCC(Nc3ncnc4sc(Cl)cc34)CC2)ccc1F`, the Potency result in assay [1] is “inactive”. In assay [2], the Potency was 1.51 µM (active).
As to `O=C(Nc1nnc(-c2ccc3c(c2)OCCO3)o1)C1CCCCC1`, the Potency entry in assay [1] and in assay [2] was “inactive” throughout.
Take `CNC1CN(c2ccc3c(=O)c(C(=O)O)cn(-c4nccs4)c3n2)CC1OC` (stereo not given): the Potency result in assay [1] is “inactive”. For the same compound, the activity change, negative = inhibition in assay [2] is 16.1% [at 11.5 µM].
As for `Cc1noc(C)c1-c1cc(O)cc(C(O)c2ccccc2)c1` (stereo not given), the Potency result in assay [1] was “inactive”. Further, in assay [2], the Potency is 16.9 µM (active).
Regarding `N#Cc1ccc2ncnc(NCCc3ccccc3)c2c1`, the Potency entry in assay [1] was “inactive”. Also, in assay [2], the Potency is 15.1 µM (active).
As to `COc1ccc(NC(=O)c2ccc(-c3ccc(-c4nnc(C)o4)cc3C)cc2)cc1N1CCN(C)CC1`, in assay [1], the Potency entry was “inactive”. In addition, in assay [2], the Potency was 30.1 µM (active).
On to `O=C(Nc1cc(C(F)(F)F)cc(C(F)(F)F)c1)c1cnc(Cl)nc1C(F)(F)F`, for which the Potency result in assay [1] is “inactive”. Moreover, in assay [2], the Potency was 19 µM (active).
As to `Nc1ncnc2c1c(-c1ccc(Cl)cc1)nn2-c1cccc(-c2cnnn2Cc2cccc(-c3ccccc3)c2)c1`, the Potency result in assay [1] and in assay [2] was “inactive” in each case.
On to `CCC(C)CNCC(=O)N1CCC2SC=CC2C1COc1cccc(C)c1` (stereo not given), for which the Potency result in assay [1] was “inactive”. The Potency in assay [2] is 0.0756 µM (active).
For `CNC(=O)[C@@H](c1ccccc1)N1CCc2cc(OC)c(OC)cc2[C@@H]1CCc1ccc(C(F)(F)F)cc1`, in that order: “inactive” and 4.77 µM (active).
In the case of `CN(C)CCN(Cc1ccc(-c2ccc(CNCCc3ccccc3)cc2)cc1)C(=O)CCC1CCCC1`, the Potency result in assay [1] was “inactive”. Besides, the Potency in assay [2] was 0.601 µM (active).
The corresponding values for `COc1cc(OC)c2c(=O)[nH]c(-c3cc(C)c(OCCO)c(C)c3)nc2c1` are “inactive” and “inactive”.
For the compound `COc1ccc(CN2CCN(C(=O)CCNC(=O)c3ccc(C(C)(C)C)cc3)CC2)cc1`, in assay [1], the Potency entry was “inactive”. For the same compound, in assay [2], the Potency was 15.1 µM (active).
For `CCOC(=O)C1(CCOc2ccccc2)CCN(Cc2ccc(O)c(Cl)c2)CC1`, in that order: “inactive” and 0.425 µM (active).
With `Cc1nc(NC(=O)N2CCC[C@H]2C(N)=O)sc1-c1ccnc(C(C)(C)C(F)(F)F)c1`, the Potency entry in assay [1] and in assay [2] was “inactive” each time.
In the case of `CCOC(=O)N1CCC(N2CCC[C@@H](NC(=O)c3ccccc3C)C2)CC1`, the Potency result in assay [1] is “inactive”. Also, in assay [2], the Potency is 16.9 µM (active).
In the case of `Fc1ccc(-c2cncc(CN3CCN(c4cccc5c4OCCO5)CC3)c2)cc1`, the Potency result in assay [1] is “inactive”. For the same compound, the Potency in assay [2] was 9.52 µM (active).
For `O=C(N[C@@H]1CCCc2c1cnn2-c1ccc(F)cc1F)c1ccccn1`, the Potency entry in assay [1] and in assay [2] was “inactive” each time.
Turning to `CC(C)c1ccc(NC(=O)c2cccs2)c(-c2nc3ccccc3[nH]c2=O)c1`, the Potency result in assay [1] was “inactive”. In addition, in assay [2], the Potency is 13.5 µM (active).
For `CN1CCC(NC(=O)c2cc(-c3c(O)cc(O)cc3Oc3ccc([N+](=O)[O-])cc3)on2)CC1`, in that order: “inactive” and “inactive”.
The corresponding values for `Cc1ccc(C2(C(=O)N3CCC(n4nc(-c5ccccc5)oc4=O)CC3)CC2)cc1` are “inactive” and 13.5 µM (active).
The corresponding values for `c1cc(NC2CCNCC2)nc(-c2cnc3ccccn23)c1` are “inactive” and 15.1 µM (active).
With `Cn1cc(-c2cnn3c(N)c(Br)c([C@@H]4CCCNC4)nc23)cn1`, the Potency entry in assay [1] was “inactive”. In assay [2], the Potency is 10.7 µM (active).
The corresponding values for `CC(C)c1cc2c(N3CCN(C4=NCC(C)(C)S4)CC3)ncnc2s1` are “inactive” and 3.01 µM (active).
The corresponding values for `CC(=O)NCc1cccc(OC[C@@H](O)CNCCc2ccc(NS(=O)(=O)c3ccccc3)cc2)c1` are “inactive” and 0.849 µM (active).
Turning to `Cc1cc2sc(NC(=O)Cc3ccccc3)nc2cc1Cl`, the Potency entry in assay [1] and in assay [2] was “inactive” each time.
In the case of `CN1CCN(Cc2ccc(NC(=O)Cc3ccc(Oc4cc(NC(=O)C5CC5)ncn4)cc3)cc2C(F)(F)F)CC1`, the Potency entry in assay [1] was “inactive”. Further, the Potency in assay [2] is 15.1 µM (active).
Take `O=c1cc(N2CCN(c3cccc(C(F)(F)F)c3)CC2)[nH]c(=O)n1C1CCCCC1`: the Potency entry in assay [1] and in assay [2] was “inactive” throughout.
Regarding `CN1CCN(C(=O)CN[C@@H]2C[C@H]2c2ccc(OCc3ccccc3)cc2)CC1`, the Potency entry in assay [1] was “inactive”. In assay [2], the Potency is 10.7 µM (active).
Consider `NS(=O)(=O)Nc1ncnc(OCCOc2ncc(Br)cn2)c1-c1ccc(Br)cc1`, for which the Potency entry in assay [1] and in assay [2] was “inactive” in each case.
As to `O=C(Nc1ccccc1)c1ccc(Nc2nnc(-c3ccc(O)cc3)c3ccccc23)cc1`, the Potency result in assay [1] and in assay [2] was “inactive” each time.
Consider `O=S(=O)(NCc1cccc2ccccc12)c1cc(Cl)c(Oc2cccc(N3CCNCC3)c2)s1`, for which the Potency result in assay [1] is “inactive”. For the same compound, the Potency in assay [2] was 8.49 µM (active).
For `CNc1cccc(CCOc2ccc3c(c2)CN(CC(F)(F)F)C(=O)[C@H](CC(=O)O)C3)n1`, the Potency entry in assay [1] and in assay [2] was “inactive” each time.
On to `O=S1(=O)CCN(Cc2cc(NCC3CCOCC3)c3[nH]c(-c4ccccc4)cc3c2)CC1`, for which, in assay [1], the Potency entry is “inactive”. In addition, the Potency in assay [2] was 12 µM (active).
For `Cc1cnn(-c2ccccc2)c1NC(=O)COCc1ccccc1`, in that order: “inactive” and “inactive”.
